Reference: the supplement of paper PMC10720658
± gives the standard deviation of the averaged measurements.

The compounds below were run on AEK1 (Tb927.3.2440) (assay: percent reduction in TR-FRET probe signal relative to DMSO control; higher = stronger displacement of ATP-site probe (binding)). Conditions: 1 µM; incubation time 1 h.

**Q.** How did the “percent reduction in TR-FRET probe signal” value (shortened to “percent reduction”) turn out when `CCN1CCN(Cc2ccc(-c3cc4c(N[C@H](C)c5ccccc5)ncnc4[nH]3)cc2)CC1` was run?
**A.** The value was 12.6 ± 16%.

**Q.** With `COc1ccc(Cl)cc1NC(=O)Nc1cc(C)nc2ccccc12` as the compound, how does the “percent reduction” value read?
**A.** The value was -2.86 ± 7.3%.

**Q.** With `CN1CCN(c2ccc3nc(-c4c(N)c5c(F)cccc5[nH]c4=O)[nH]c3c2)CC1` [Dovitinib (TKI-258, CHIR-258)] as the compound, how does the “percent reduction” value read?
**A.** The value was 16.9 ± 16%.

**Q.** With `CCn1c2ccccc2c2cc(Nc3ccnc(NCCCN4CCOCC4)n3)ccc21` as the compound, how does the “percent reduction” value read?
**A.** The value was -8.54 ± 5.5%.

**Q.** `CS(=O)(=O)O.Cc1ccc(NC(=O)c2ccc(CN3CCN(C)CC3)cc2)cc1Nc1nccc(-c2cccnc2)n1` [Imatinib Mesylate (STI571)] was tested. Which “percent reduction” value did it give?
**A.** Its value is 7.01 ± 21%.

**Q.** For `Cn1cc(-c2[nH]c3cc(NC(=O)[C@H](N)C4CCCCC4)cc4c3c2C=NNC4=O)cn1`, which “percent reduction” value is on record?
**A.** The value was 76.9 ± 6.5%.

**Q.** Which “percent reduction” value does the source give for `COc1ccc(F)c(F)c1C(=O)c1cnc(NC2CCN(S(C)(=O)=O)CC2)nc1N` here?
**A.** The value was 4.07 ± 8.4%.

**Q.** `CC[C@H](Nc1ncnc2[nH]cnc12)c1nc2cccc(F)c2c(=O)n1-c1ccccc1` [CAL-101 (Idelalisib, GS-1101)] was tested. Which “percent reduction” value did it give?
**A.** Its value is 0.66 ± 12%.

**Q.** How did the “percent reduction” value turn out when `CC(=O)Nc1cccc(-n2c(=O)n(C3CC3)c(=O)c3c(Nc4ccc(I)cc4F)n(C)c(=O)c(C)c32)c1` was run?
**A.** The value was 4.31 ± 12%.

**Q.** How did the “percent reduction” value turn out when `O=c1c(O)c(-c2ccc(O)c(O)c2)oc2cc(O)cc(O)c12` [Quercetin] was run?
**A.** The value was 8.35 ± 5.3%.

**Q.** Which “percent reduction” value does the source give for `C[C@@H]1CCN(C(=O)CC#N)C[C@@H]1N(C)c1ncnc2[nH]ccc12` here?
**A.** The value was 5.48 ± 7.8%.

**Q.** How did the “percent reduction” value turn out when `Cc1cc(Nc2cc(N3CCN(C)CC3)nc(/C=C/c3ccccc3)n2)n[nH]1` was run?
**A.** Its value is 20.9 ± 12%.

**Q.** Which “percent reduction” value does the source give for `O=C(O)[C@]1(Cc2cccc(Nc3nccs3)n2)CC[C@@H](Oc2cccc(Cl)c2F)CC1` here?
**A.** The value was 19.3 ± 12%.

**Q.** `CN(C)C/C=C/C(=O)Nc1cc2c(Nc3ccc(F)c(Cl)c3)ncnc2cc1O[C@H]1CCOC1` [Afatinib (BIBW2992)] was tested. Which “percent reduction” value did it give?
**A.** Its value is 15.6 ± 31%.

**Q.** With `N#Cc1c(NC(=O)c2cccc3ccccc23)sc2c1CCCC2` [JNK Inhibitor IX] as the compound, how does the “percent reduction” value read?
**A.** Its value is -3.71 ± 5.5%.

**Q.** Which “percent reduction” value does the source give for `CN(C)S(=O)(=O)c1ccc2c(c1)/C(=C/c1cc3c([nH]1)CCCC3)C(=O)N2` here?
**A.** The value was 43.6 ± 21%.

**Q.** How did the “percent reduction” value turn out when `Cn1cc(C=C2C(=O)Nc3cccnc32)c2ccccc21` was run?
**A.** Its value is -3.06 ± 6%.

**Q.** Which “percent reduction” value does the source give for `CCn1c(N)c(C(=O)NC)c(=O)c2ccc(C#C[C@@](C)(O)COC)nc21` here?
**A.** The value was 10.3 ± 4.8%.

**Q.** `CN(C[C@@H]1COCCO1)S(=O)(=O)Nc1ccc2ccc3ncc(-c4cnn(C)c4)cc3c(=O)c2c1` was tested. Which “percent reduction” value did it give?
**A.** The value was 7.88 ± 10%.

**Q.** How did the “percent reduction” value turn out when `C=CC(=O)Nc1cccc(Nc2nc(Nc3ccc(Oc4ccnc(C(=O)NC)c4)cc3)ncc2F)c1` was run?
**A.** The value was -4.93 ± 4.3%.

**Q.** With `CCN(CC)CCCC(C)Nc1nc(C)cc(Nc2ccc3nc(C)cc(N)c3c2)n1.Cl.Cl.Cl` (configuration not stated) as the compound, how does the “percent reduction” value read?
**A.** Its value is -2.65 ± 9%.

**Q.** Which “percent reduction” value does the source give for `FC(F)(F)c1ccc(/C=C/c2nc(COc3ccc(CCCCn4ccnn4)cc3)co2)cc1` [Mubritinib (TAK 165)] here?
**A.** Its value is 0.627 ± 0.93%.

**Q.** Which “percent reduction” value does the source give for `COc1cc(Nc2ncc(F)c(Nc3ccc4c(n3)NC(=O)C(C)(C)O4)n2)cc(OC)c1OC` [R406 (free base)] here?
**A.** Its value is 87.4 ± 6%.

**Q.** Which “percent reduction” value does the source give for `CNS(=O)(=O)C[C@H]1CC[C@H](N(C)c2ncnc3[nH]ccc23)CC1.O=C(O)/C=C\C(=O)O` [Oclacitinib] here?
**A.** The value was 6.94 ± 17%.

**Q.** For `Cl.NC(=O)c1cnc(N[C@@H]2CCCC[C@@H]2N)nc1Nc1cccc(-n2nccn2)c1`, which “percent reduction” value is on record?
**A.** The value was -0.93 ± 1.4%.

**Q.** How did the “percent reduction” value turn out when `O=C(NOC[C@H](O)CO)c1ccc(F)c(F)c1Nc1ccc(I)cc1F` was run?
**A.** Its value is -3.89 ± 11%.

**Q.** For `Cc1cnc(Nc2ccc(OCCN3CCCC3)cc2)nc1Nc1cccc(S(=O)(=O)NC(C)(C)C)c1`, which “percent reduction” value is on record?
**A.** The value was 31.6 ± 15%.

**Q.** With `O=C(NCCO)c1cccc(-c2cc(Nc3ccc(OC(F)(F)F)cc3)ncn2)c1` as the compound, how does the “percent reduction” value read?
**A.** The value was 13.3 ± 16%.

**Q.** How did the “percent reduction” value turn out when `Cc1ccc(NC(=O)c2ccc(CN3CCN(C)CC3)cc2)cc1Nc1nc(-c2cccnc2)cs1` [Masitinib (AB1010)] was run?
**A.** The value was -4.2 ± 7%.

**Q.** `CC(C)(C#N)c1ccc(N2C(=O)OCc3cnc4ccc(-c5cnc6ccccc6c5)cc4c32)cc1` was tested. Which “percent reduction” value did it give?
**A.** Its value is -6.23 ± 1.2%.

**Q.** With `Cc1ccc(F)c(NC(=O)Nc2ccc(-c3cccc4[nH]nc(N)c34)cc2)c1` [Linifanib (ABT-869)] as the compound, how does the “percent reduction” value read?
**A.** Its value is 1.08 ± 12%.

**Q.** With `N#Cc1c(Oc2ccc(F)c(NC(=O)Cc3cccc(C(F)(F)F)c3)c2)ccc2nc(NC(=O)C3CC3)sc12` as the compound, how does the “percent reduction” value read?
**A.** Its value is 1.05 ± 9.1%.
